# Source: PubChem BioAssay (National Center for Advancing Translational Sciences (NCATS))
# RORgamma inh = qHTS for inhibitors of ROR gamma transcriptional activity | Drosophila S2 Gal4-RORgamma UAS-luciferase reporter, 20 h | Potency, µM (doses to about 53.6 µM), for inactives: top-dose activity change, negative = inhibition, most hits filed as inhibitors | actives 5.4% (n = 310,000) | AID 2551, 2010; also: potency is read from the fitted curve at half-maximal effect; nearly all actives have a fitted effect of over 60% in size
# Target sequence (P51450 whole entry, looked up, the tested form may be a part): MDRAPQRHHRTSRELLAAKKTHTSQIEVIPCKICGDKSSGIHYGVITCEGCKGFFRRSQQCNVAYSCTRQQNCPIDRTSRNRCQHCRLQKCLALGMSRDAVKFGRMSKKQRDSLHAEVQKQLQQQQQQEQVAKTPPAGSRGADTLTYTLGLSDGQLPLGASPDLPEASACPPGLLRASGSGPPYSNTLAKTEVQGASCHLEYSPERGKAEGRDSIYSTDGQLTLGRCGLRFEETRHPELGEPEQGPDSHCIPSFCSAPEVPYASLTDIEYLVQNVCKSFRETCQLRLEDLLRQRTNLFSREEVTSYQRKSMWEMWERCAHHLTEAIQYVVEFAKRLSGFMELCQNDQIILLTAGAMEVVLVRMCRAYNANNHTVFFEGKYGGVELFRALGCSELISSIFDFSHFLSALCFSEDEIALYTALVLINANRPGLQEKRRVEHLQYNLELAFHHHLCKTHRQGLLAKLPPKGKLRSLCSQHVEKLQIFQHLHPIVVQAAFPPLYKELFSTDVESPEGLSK
#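 Stably transfected Drosophila Schneider cells are the test system, with ROR gamma fused to Gal4 and luciferase under UAS control; luminescence is read after 20 hr of 700 uM copper sulfate induction at ambient temperature.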
# DT40 TDP1 no CPT = qHTS for Inhibitors of human tyrosyl-DNA phosphodiesterase 1 (TDP1): qHTS in cells in absence of CPT; DT40 Tdp1-/- hTDP1 cells, no CPT, ATP luminescence, 48 h; Potency, µM (series often up to 46.2 µM), for inactives: top-dose activity change, negative = growth inhibition, hits mostly inhibitors; actives 15% (n = 420,000); AID 686978, 2013; also: potency is read from the fitted curve at half-maximal effect; nearly all actives have a fitted effect of over 55% in size
#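 Growth of hTDP1-complemented DT40 Tdp1-knockout cells is measured by ATP luminescence after at least 48 hr compound exposure at 37 °C, with DMSO substituting for the 20 nM CPT used in the parallel screen.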
# TDP1 cell CPT = qHTS for Inhibitors of human tyrosyl-DNA phosphodiesterase 1 (TDP1): qHTS in cells in presence of CPT. chicken DT40 Tdp1-/-;hTDP1 cells + 20 nM CPT, ATP luminescence, 48 h. Potency, µM (top dose mostly 46.2 µM), without a hit: top-dose activity change, negative = growth inhibition, hits mostly inhibitors. actives 12% (n = 420,000); also: potency is read from the fitted curve at half-maximal effect; nearly all actives have a fitted effect of over 55% in size
#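 Chicken DT40 Tdp1-/- cells stably complemented with human TDP1 were seeded at 400 cells/well in medium containing 20 nM camptothecin, exposed to pin-transferred compounds, and grown at 37 °C for at least 48 hr. Viability was read as ATP luminescence.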
# IL1B secr inh = qHTS for Inhibitors of Inflammasome Signaling: IL-1-beta AlphaLISA Primary Screen; activity change, % at 57.5 µM; actives 4.7% (n = 360,000); THP-1 LPS/ATP IL-1B secretion, AlphaLISA, 16 h; active compounds read low; AID 743279, 2014; in the data active = activity change below about -50%; inconclusive = mostly about -30% to -49%
#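 THP-1 cells pretreated 1 hr with compounds (up to 57.5 uM final), then stimulated with LPS (250 ng/mL final) plus ATP (1.25 mM final); secreted IL-1B measured by AlphaLISA after 16 hr, decreased signal indicating inhibition.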
# Gal4-VP16 FLuc = VP16 counterscreen qHTS for inhibitors of ROR gamma transcriptional activity | Drosophila S2 Gal4-VP16 UAS-luciferase, luminescence, 20 h | AID 2546, 2010 | actives 3.5% (n = 310,000) | Potency, µM (doses to about 53.6 µM), for the others: at the top dose activity, negative = inhibition, usual class: inhibitors;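 also: Gal4-VP16 expression switched on by copper sulfate through the metallothionein promoter; potency is read from the fitted curve at half-maximal effect; nearly all actives have a fitted effect of over 50% in size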
# ELG1 DNA repair = qHTS screen for small molecules that inhibit ELG1-dependent DNA repair in human embryonic kidney (HEK293T) cells expressing luciferase-tagged ELG1 | actives 2.3% (n = 330,000) | Potency, µM (highest dose often 46.1 µM), for the others: at the highest dose activity change, negative = inhibition, most hits filed as inhibitors | HEK293T ELG1-luciferase reporter, luminescence, 16 h; DNA damage induced by 5-fluorouridine | AID 504467, 2011; also: potency is read from the fitted curve at half-maximal effect; nearly all actives have a fitted effect of over 55% in size
#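 Reporter activity after DNA damage by 5-fluorouridine is monitored. Compound-treated cells incubate 16 hr at 37 °C, then ONE-Glo is added for 30 min before luminescence reading.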
# Active calls of the source: *; ? = inconclusive; . = no result shown; ! = a repeat was not active. Shown are actives, neighbours in structure and some others; about 21% of the full set was active somewhere. Unless noted, calls follow the shape of the dose curve; as a rule, active = well fitted curve in the direction sought with a large enough effect; inconclusive = small, poorly fitted or top-dose-only effect, or another doubt; inactive = no such curve, though single readings can be large; an effect the other way counts as inactive or inconclusive. % is scaled to controls: 0 for no effect and ±100 for the full control effect.
SMILES,RORgamma inh,DT40 TDP1 no CPT,TDP1 cell CPT,IL1B secr inh,Gal4-VP16 FLuc,ELG1 DNA repair
CCCCCC(=O)O/N=C(\C)c1ccn(S(=O)(=O)c2ccccc2)c1,?,-88.5%,14.6µM*,1.2,-4.1%,0.9%
Cc1ccc(-c2noc(C3CCCN(C(=O)c4cccc(F)c4)C3)n2)cc1 (stereo not given),.,29.1µM*,?,-4.9,.,-0.2%
CCOC(=O)c1cnc2c(CC)cccc2c1NCCN1CCOCC1,29.2%,23.1µM*,?,?,-1.4%,-20.4%
Cc1cccc(NC(=S)NCCC(C)C)c1,-10.3%,?,-22.4%,-0.2,?,1.7%
O=C(NC1CCCC1)c1ccc2c(=O)n(Cc3ccccc3)c(SCc3ccccc3F)nc2c1,.,?,-25.3%,.,.,.
N/C(=C\C(=O)c1cc(Cl)ccc1O)C(Cl)(Cl)Cl,3.98µM*,3.26µM*,3.66µM*,0.0,?,?
Cc1ccc(C)c(-c2[nH]c3c(c2-c2c(-n4cccc4)n(C)c(=O)[nH]c2=O)c(=O)[nH]c(=O)n3C)c1,.,11.7%,-6.2%,.,.,.
Cc1cc(Br)ccc1OCC(=O)NNC(=O)C(=O)Nc1ccccc1,-11.7%,1.8%,11.7%,1.7,-4.2%,5.7%
CCCCCCSc1cc(-c2nc3ccc(C)cn3c2NCc2ccccc2)ccc1OC,.,9.2µM*,23.1µM*,-50.9*!,.,?
COc1cccc(C(=O)Nc2cnn(C(C)C)c2)c1,4.7%,-20.7%,3.0%,2.7,0.2%,?
CCOc1ncccc1C(=O)Nc1cc(S(=O)(=O)N2CCOCC2)ccc1OCC(F)(F)F,.,?,-12.2%,-18.2,.,?
COc1ccc(C2NC(=O)NC3=C2CCc2ccccc23)cc1 (stereo not given),5.7%,?,?,9.4,0.4%,-19.8%
Cn1c(SCc2ccccc2)nc(C(F)(F)F)cc1=O,1.5%,-10.4%,11.2%,-17.9,-5.6%,14.4%
COc1ccc(C(CC(=O)N2CCCC2)c2c(OC)cc(OC)c3c(-c4ccccc4)cc(=O)oc23)cc1 (stereo not given),24.5%,16.4µM*,?,-15.6,-1.3%,0.0%
COc1ccc2c(Cl)cc(NC(=O)Nc3c(C)cccc3C)nc2c1,.,18.4µM*,13µM*,11.3,.,.
COc1ccc(C(O)c2nc(-c3cccc(C(F)(F)F)c3)cs2)cc1 (stereo not given),.,?,20.6µM*,20.0,.,.
Cc1occc1-c1nnc(SCC(=O)Nc2nc(C(C)(C)C)cs2)o1,?,10.3µM*,9.2µM*,-0.5,?,16.8%
Nc1ccn(CC(=O)NCc2ccc3[nH]ccc3c2)c(=O)n1,.,-3.0%,4.8%,18.5,.,23.0%
COc1ccc2cc1Oc1ccc(cc1)C[C@H]1c3c(cc(OC)c4c3Oc3c(ccc5c3[C@H](C2)N(C)CC5)O4)CCN1C,.,5.17µM*,5.8µM*,-16.7,.,?
Cc1ccc(F)cc1NC(=O)CN1CCN(Cc2ccccc2)CC1,17.5%,-19.9%,-11.7%,-13.6,-8.1%,-20.3%
Cc1ccc(C23CC4CC(CC(NC(=O)N5CCN(C)CC5)(C4)C2)C3)cc1,12.6µM*,?,?,?,-23.3%,4.1%
Cn1c(=O)c2c(nc(Br)n2Cc2ccc3ccccc3c2)n(C)c1=O,-21.8%,?,20.6µM*,-28.8,?,?
O=c1c2ccccc2c(C=NCc2ccccn2)c(O)n1-c1ccccc1,?,?,-25.4%,-9.1,-16.4%,-10.3%
Cc1nc2ccccc2c(=O)n1/N=C/c1ccco1,-10.3%,-2.3%,-17.0%,-11.9,12.9%,20.9%
O=C(O)C(c1ccccc1)N1CCCC1 (stereo not given),2.3%,-1.0%,-2.9%,0.0,-5.2%,4.5%
SMILES,RORgamma inh,DT40 TDP1 no CPT,TDP1 cell CPT,IL1B secr inh,Gal4-VP16 FLuc,ELG1 DNA repair
COc1ccc(OC)c(CCNC(=O)Cn2cccc2C(=O)c2ccccc2)c1,-13.9%,?,7.31µM*,0.0,-0.9%,-1.6%
CN(C(=O)c1cc2c(=O)n3ccccc3nc2n1C)c1ccccc1,.,?,11.6µM*,.,.,.
Cc1ccc(S(=O)(=O)N2CCN(c3ccccc3)CC2)s1,.,-3.6%,2.4%,-7.2,.,-5.8%
CCn1c(NC(=O)c2ccc(COc3ccc(C)cc3[N+](=O)[O-])o2)nc2ccccc21,2.24µM*,?,16.4µM*,-11.3,5.01µM*,?
O=C(Nc1cnn(Cc2ccc(Cl)cc2)c1)c1ccc([N+](=O)[O-])cc1,?,?,?,?,2.3%,20.6µM*
COCC(C)n1c(SCC(=O)NNC(=O)c2ccccc2)nc2ccccc2c1=O (stereo not given),10.2%,-17.9%,3.1%,10.3,-1.9%,?
c1ccc(-c2nc(N3CCN(c4ccccc4)CC3)nc(-n3ccnc3)n2)cc1,12.6µM*,16.4µM*,?,?,15.8µM*,?
COCCCn1c(=N)c(C(=O)NC2CCCC2)cc2c(=O)n3ccccc3nc21,.,-0.7%,1.1%,.,.,.
COc1cccc(N2C(=O)Nc3ccc(Br)cc3C2(O)C(=O)NCCCOC(C)C)c1 (stereo not given),22.3%,-1.3%,11.8%,26.7,-7.2%,-18.9%
O=C(NCCCN1CCN(c2ccccc2F)CC1)c1nnc(Cc2ccc(Cl)cc2Cl)o1,.,14.6µM*,20.6µM*,.,.,.
COc1ccc(C(C(=O)NC2CCCCC2)N(C(=O)c2ccco2)c2ccccc2C(C)=O)cc1 (stereo not given),?,?,-1.0%,-14.4,8.7%,6.4%
C=CC[C@H](CC(=O)N(CCO)Cc1ccccc1)C(=O)N[C@@H](COC(=O)[C@@H](CC=C)Cc1ccc(F)cc1)Cc1c[nH]c2ccccc12,.,23.1µM*,16.4µM*,?,.,20.6µM*
Cc1ccccc1NC(=O)CSc1c(C(C)C)cnc2c1c(=O)n(C)c(=O)n2C,.,?,-51.6%,.,.,.
CC(C)(C)NC(=O)C(c1ccc(C(F)(F)F)cc1)n1c(=O)c(-c2ccco2)nc2ccccc21 (stereo not given),.,18.4µM*,16.4µM*,26.6,.,.
CC1CCN(CC2CCN(C(=O)NCc3ccc(F)cc3)CC2)CC1,.,-17.4%,-13.2%,.,.,.
